Compound activity as filed in PubChem.
TRPML1 ag – activates the human TRPML1 channel; AID 624414; actives 0.12% (n = 410,000); Q9GZU1; TRPML1-expressing cells, Ca2+ dye fluorescence, FDSS; activation, % (test concentration not listed); in the data active means activation above about 50%; inconclusive means mostly about 30% to 49%
Target sequence (Q9GZU1 whole entry, looked up): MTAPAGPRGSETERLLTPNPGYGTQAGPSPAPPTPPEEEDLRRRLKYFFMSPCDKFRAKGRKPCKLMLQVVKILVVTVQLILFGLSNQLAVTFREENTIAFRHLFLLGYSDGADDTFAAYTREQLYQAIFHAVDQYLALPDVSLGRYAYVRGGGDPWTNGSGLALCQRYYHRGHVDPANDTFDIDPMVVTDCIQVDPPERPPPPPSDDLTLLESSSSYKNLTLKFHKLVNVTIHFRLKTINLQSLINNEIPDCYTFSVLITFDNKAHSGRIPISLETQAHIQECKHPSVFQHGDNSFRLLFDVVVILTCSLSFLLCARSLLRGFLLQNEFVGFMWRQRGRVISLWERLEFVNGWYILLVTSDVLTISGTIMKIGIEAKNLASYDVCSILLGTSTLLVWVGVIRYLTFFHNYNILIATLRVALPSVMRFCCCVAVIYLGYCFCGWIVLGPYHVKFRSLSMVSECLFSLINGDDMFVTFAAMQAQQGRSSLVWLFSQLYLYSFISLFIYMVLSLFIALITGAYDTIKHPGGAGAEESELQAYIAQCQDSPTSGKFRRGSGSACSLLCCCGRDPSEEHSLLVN
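Agonist activity was taken from a 110 s kinetic Ca2+ dye read on the FDSS after pinning compounds onto TRPML1-DL cells. The cells were seeded at 1,500/well with Tet inducer, incubated about 16 h, then dye-loaded at room temperature.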
GLP-1R inv ag – GLP-1 receptor (human) inverse agonism | Potency, µM (doses to about 38.3 µM), hits mostly inhibitors | AID 624417 | HEK293 GLP-1R CRE-luciferase, luminescence, 24 h; GLP-1R form is constitutively active | P43220 | actives 1.6% (n = 410,000); further: nearly all actives have a fitted effect of over 55% in size
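Seeding at 200 cells/uL, 12 h culture, 24 hr compound treatment, then luciferase reagent and a luminescence read; cells are HEK293 stably expressing a constitutively active GLP-1R plus cAMP-responsive luciferase.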
TRPML1 inh – human mucolipin-1 channel inhibition. Q9GZU1. actives 0.02% (n = 390,000). AID 624415. TRPML1-inducible cells, Ca2+ dye fluorescence, FDSS; hits give low values; inhibition of EC80 agonist-evoked calcium signal. activity change, negative = inhibition, % (concentration not given with the values); in the data active means activity change below about -50%; inconclusive means between about -30% and that limit;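 further: stimulus is agonist 54-4 at its EC80 concentration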
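Tet-induced TRPML1-DL cells loaded with Ca8 no-wash calcium dye were read kinetically on FDSS. Compound addition was followed by EC80 agonist 54-4 (4 uM final); inhibition was read over 110 s.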
GLP1R ag – agonists of human GLP-1 receptor; HEK293 GLP-1R CRE-luciferase, luminescence, 4-6 h; cells express a hypersensitive GLP-1R form; actives 0.007% (n = 380,000); AID 624172; Potency, µM (doses to about 45.6 µM), most hits filed as activators; P43220
HEK293 tox – cytotoxicity in counter-screen for GLP-1R inverse agonists. HEK293 cAMP-luciferase reporter cells, luminescence, 24 h. Potency, µM (highest dose often 38.3 µM), most hits filed as inhibitors. actives 0.13% (n = 410,000). AID 624418;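 further: loss of luciferase light is scored as toxicity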
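To flag toxic compounds, the library was rerun on cells for 24 hr at 37 deg C and 5% CO2. Viability-linked luminescence was captured 12 min after adding luciferase detection reagent.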
Hits are given with their value; - = inactive; ? = inconclusive; . = no result shown. Sampled rows, rich in hits. Any-hit rate of the full collection: about 1.8%. Unless noted, the call rests on the fitted dose curve; in most records, active means well fitted curve in the direction sought with a large enough effect; inconclusive means small, poorly fitted or top-dose-only effect, or another doubt; inactive means no such curve, though single readings can be large; an effect the other way counts as inactive or inconclusive.

SMILES	TRPML1 ag	GLP-1R inv ag	TRPML1 inh	GLP1R ag	HEK293 tox
Cc1sc(NC(=O)c2ccco2)c(CN2CCCCC2)c1C	-	6.3µM	-	-	-
Cc1ccc(S(=O)(=O)N2CCN(c3nc(-n4ccnc4)nc4ccccc34)CC2)cc1	-	.	.	.	.
Cc1ccccc1C(=O)Nc1cccc(NC(=O)c2ccc(F)cc2)c1	-	10µM	-	-	-
Cc1ccc(Cc2nc3ccccc3nc2SCC(=O)N2CCN(c3ccccc3)CC2)cc1	-	-	-	.	-
N#C/C(=C\c1ccc(-c2ccc(C(=O)O)cc2)o1)c1nc2ccccc2[nH]1	60.8	-	-	-	-
Cc1nc(N2CCN(c3ccccn3)CC2)c2c(C)c(C(=O)Nc3ccc(F)cc3Cl)sc2n1	96.6	?	-	-	-
Cc1ccc(S(=O)(=O)NCC(c2ccccc2)N2CCCCC2)cc1 (configuration not stated)	-	10µM	-	-	-
Cc1ccc(N(Cc2cc(=O)[nH]c3ccccc23)C(=O)CCl)c(C)c1	-	5.62µM	-	-	-
Cc1ccc(-n2nc3c(N4CCC(C(=O)NCCC(C)C)CC4)nnc(C)c3c2C)cc1	-	-	-	.	-
CC(C)(C)c1cc(Cl)ccc1OCCn1ccnc1	-	?	-	-	-
CC(C)CCNC(=S)Nc1ccc([N+](=O)[O-])cc1	-	11.2µM	-	-	?
Cc1ccc(/C=N/NC(=O)CSc2nc3ccccc3n2Cc2ccc(Cl)cc2)o1	-	10µM	-	-	-
Cc1c(C)c(C)c(S(=O)(=O)N2CCSCC2)c(C)c1C	-	-	-	-	?
Cc1nc(SCC(=O)N2CCN(c3ccccc3)CC2)n[nH]1	-	-	-	-	-
CCCCC[C@H](C)N1C[C@@H](COCc2ccccc2)Oc2cc(N3CC[C@@H](O)C3)ccc2S1(=O)=O	-	10µM	.	-	?
CN(C)CCNc1oc(-c2ccccc2Cl)nc1S(=O)(=O)c1ccccc1	-	3.16µM	-	-	-
Cc1cccc(NC(=O)CCS(=O)(=O)c2cc(Br)cc3c2N(C(=O)C2CC2)CC3)c1	-	-	-	.	-
Cc1ccc(-c2[nH]ncc2/C=C(\C#N)C(=O)NC2CCCCC2)cc1	-	7.9µM	-	-	-
O=C(c1noc2c1CCCC2)N1CCc2c([nH]c3ccccc23)C1c1ccccn1 (configuration not stated)	-	-	-	-	-
c1ccc2c(c1)ncn2-c1ncnc2sc3c(c12)CCCC3	-	4.5µM	-	-	-
CCCCN(CCCC)c1ncnc2nc[nH]c12	-	4.5µM	-	-	-
CCc1ccc(Cn2c(CNS(=O)(=O)c3ccc(F)c(Cl)c3)nc3cccnc32)cc1	-	-	-	.	-
CCOc1ccc(OC(=O)c2cn(-c3ccc(C)cc3)c(=O)c3ccccc23)cc1	-	-	-	.	-
Cc1nc(N)nc(N)c1CCCc1ccc(Cl)c(Cl)c1	-	7.08µM	-	-	-
CCN(CC)S(=O)(=O)c1ccc(C(=O)NC(=S)N2CCCCC2C)cc1 (configuration not stated)	-	-	-	-	-
SMILES	TRPML1 ag	GLP-1R inv ag	TRPML1 inh	GLP1R ag	HEK293 tox
O=C(Cc1cccc2ccccc12)NCC(=O)N1CCN(Cc2cccc(C(F)(F)F)c2)CC1	-	10µM	-	-	-
CCCCN(CCCNC(=O)CN1N=C(c2ccc(C)cc2)CCC1=O)c1ccccc1	-	13µM	-	.	-
CCCCCC(=O)N1C[C@@H](n2cc(-c3ccc(F)cc3)nn2)[C@H](O)C[C@@H]1c1ccc(C)cc1	-	?	-	-	-
O=C(c1ccc(S(=O)(=O)Cc2cc(F)ccc2F)c([N+](=O)[O-])c1)N1CCCC1	-	8.9µM	-	-	?
Cn1c2ccccc2c(=O)c2ccc(C#CC3(O)CCCCC3)cc21	-	7.94µM	-	-	-
O=C(NNc1ccc(Cl)cc1)C1CCC1	-	?	-	-	-
CCOc1ccccc1NC(=O)C(CC(C)C)NS(=O)(=O)c1ccc2c(c1)CCN2C(C)=O (configuration not stated)	-	-	-	.	-
COc1cccc(-c2nc(CS(=O)(=O)CC(=O)Nc3c(C)cc(C)cc3C)c(C)o2)c1	-	?	-	.	-
COc1ccc(Nc2cc(C)c3cc(NC(=O)COc4cccc(C)c4)ccc3n2)cc1	-	10µM	-	-	-
CC(=O)Nc1ccc(C)cc1-c1nc2ccccc2n(CC(=O)c2ccc(C)c(C)c2)c1=O	-	-	-	.	-
OC(COc1ccc(CNCCc2ccccc2F)cc1)CN1CCCCC1 (configuration not stated)	-	5µM	-	-	-
COc1cccc(/C=N/Nc2nc(Nc3ccccc3)nc(-n3nc(C)cc3C)n2)c1O	-	?	-52	-	?
CC(=O)N1CCc2c(sc(NC(=O)CSc3ccc(F)cc3)c2-c2nc3ccccc3s2)C1	-	-	-	.	-
Fc1ccc2c(-c3cccc(C(F)(F)F)c3)c(-c3ccccc3)ncc2c1	-	?	-	-	-
CC(C)(C)Cc1c(-c2ccccc2)nc2ccc(Cl)cn12	-	13µM	-	-	?
COc1ccc2nc(N3C(=O)CNC3=S)sc2c1	-	?	-	-	7.94µM
CCn1c2ccccc2c2cc(NC(=O)Cc3ccc(S(=O)(=O)N4CCOCC4)s3)ccc21	-	10µM	-	-	-
CC(Oc1ccc(-c2ccccc2)c(F)c1)c1ccn(S(=O)(=O)c2ccc(F)cc2)n1 (configuration not stated)	-	?	-	-	-
Cc1cc(C)c(S(=O)(=O)Nc2ccc3c4c(cccc24)CC3)c(C)c1	-	4.5µM	-	-	-
CCCCCC(=O)NC(Nc1ccc(S(N)(=O)=O)cc1)C(Cl)(Cl)Cl (configuration not stated)	-	-	-	-	-
CC1CCCCN1C(=O)CSc1nc(C2CC2)nc2ccccc12 (configuration not stated)	-	7.94µM	-	-	?
CC(C)Cn1c(-c2cccs2)nc2nc3ccccc3nc21	-	4µM	-	-	-
CCOC(=S)SCC(=O)Nc1nc(-c2ccccc2)cs1	-	-	-	-	?
CCCCCC(=O)N1C[C@@H](n2cc(-c3ccc(F)cc3)nn2)[C@H](O)C[C@@H]1c1ccc(OC)cc1	-	11.2µM	-	-	-
Clc1nccnc1N/N=C/c1ccc(Br)cc1	-	-	-	-	-
Clc1ccc(-c2nnc(CSc3nnc(-c4cccs4)n3Cc3ccccc3)o2)cc1	-	10µM	-	-	-
CCOc1ccccc1CN1CCN(CC2CC2)CC1CCO (configuration not stated)	-	-	-	-	-
COCC(=O)N(Cc1nc2ccccc2c(=O)[nH]1)Cc1cccs1	-	-	-	-	-
CCCCCC(=O)N1C[C@H](n2cc(COC(=O)c3ccccc3)nn2)[C@@H](O)C[C@@H]1c1ccc(C)cc1	-	10µM	-	-	-
